# Source: PubChem BioAssay (National Center for Advancing Translational Sciences (NCATS))
# Shiga toxin inh: blocks Shiga toxin action in Vero cells. Vero cells, Shiga toxin protein synthesis inhibition reporter. 9.2% of 290,000 active. inhibition, % at 38.7 µM; in the data active = inhibition mostly above about 28%, no sharp cut-off; inactive = mostly below about 43%; note: 0% is about no effect
# CHX counter: counter-screen for Shiga toxin inhibitors: cycloheximide protein synthesis inhibition; max response, %; 12% of 300,000 active; cell reporter, cycloheximide protein synthesis inhibition counterscreen; in the data active = max response mostly above about 13%, no sharp cut-off; inactive = mostly below about 14%; note: read at 38.3 µM for the half of the compounds with a filed dose; 0% is about no effect
# Sm TGR inh: blocks Schistosoma mansoni thioredoxin glutathione reductase; Q962Y6; purified TGR, DTNB reduction, TNB absorbance 405 nm; Potency, µM (highest dose often 114 µM), for inactives: at the highest dose activity change, negative = inhibition, hits mostly inhibitors; 3% of 360,000 active; note: potency is the fitted concentration of half-maximal effect; % is set by controls: 0 for no effect and ±100 for the full control effect; nearly all actives have a fitted effect of over 60% in size
#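 First, TGR (20 nM dispensed) and NADPH were mixed with compound. Second, a 15 min room-temperature incubation followed. Third, further NADPH and then DTNB were added to start the reaction. Finally, TNB absorbance was monitored kinetically.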
# LmPK inh: LmPK (Leishmania mexicana) enzyme inhibition | Q27686 | purified LmPK, Kinase-Glo ATP luminescence, 1 h | Potency, µM (doses to about 57.5 µM), without a hit: top-dose activity change, negative = inhibition, usual class: inhibitors | 0.37% of 290,000 active | AID 1721; note: potency is the fitted concentration of half-maximal effect; % is set by controls: 0 for no effect and ±100 for the full control effect
#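 Screened at intermediate enzyme activity to detect both inhibitors and activators: LmPK at 0.1 nM, with a 0.5 nM enzyme column as activation reference. PEP 0.5 mM, ADP 0.1 mM; ATP detected by luminescence after 1 h.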
# Giardia FBPA inh: Giardia lamblia aldolase inhibition. Potency, µM (titrated, usually from 59.6 µM), inactives show at the top dose activity, negative = inhibition, usual class: inhibitors. 0.71% of 290,000 active. purified Giardia FBPA; note: potency is the fitted concentration of half-maximal effect; % is set by controls: 0 for no effect and ±100 for the full control effect; nearly all actives have a fitted effect of over 55% in size
# Target sequence (A8B2U2 whole entry, looked up): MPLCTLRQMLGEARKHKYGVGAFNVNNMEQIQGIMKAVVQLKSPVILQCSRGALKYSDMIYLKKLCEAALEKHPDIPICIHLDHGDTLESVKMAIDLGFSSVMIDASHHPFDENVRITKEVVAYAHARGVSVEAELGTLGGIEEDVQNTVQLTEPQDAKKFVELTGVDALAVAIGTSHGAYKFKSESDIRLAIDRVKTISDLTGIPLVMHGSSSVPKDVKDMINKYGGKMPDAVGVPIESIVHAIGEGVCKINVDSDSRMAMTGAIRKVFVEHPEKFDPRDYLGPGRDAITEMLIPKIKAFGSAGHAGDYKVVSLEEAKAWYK
#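 Giardia FBPA (40 nM reagent) was preincubated 10 min at RT with compound (up to 57.5 uM final), then substrate plus GAPDH/TPI/NAD/arsenate coupling system with diaphorase/resazurin was added; resorufin fluorescence (525/598 nm) was read after 20 min.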
# TbPYK inhibitor: T. brucei pyruvate kinase inhibition; Potency, µM (highest dose often 76.8 µM), without a hit: at the top dose activity, negative = inhibition, usual class: inhibitors; 0.12% of 410,000 active; Q57TT1; TbPYK enzyme, Kinase-Glo Plus ATP luminescence, 45 min; note: potency is the fitted concentration of half-maximal effect; % is set by controls: 0 for no effect and ±100 for the full control effect; nearly all actives have a fitted effect of over 50% in size
#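 Screened from lowest to highest concentration, compounds were pinned into TbPYK/substrate mixtures, and ADP (130 uM final) was added. Plates sat at room temperature for 45 min prior to Kinase-Glo Plus detection by luminescence.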
# Starred values were filed as active, the others as inactive; ? = inconclusive; . = no result shown; [ ] = remark or other dose. This excerpt belongs to a sample that is enriched for hits. Unless noted, calls come from the whole dose curve; as a rule, active = well fitted curve in the direction sought with a large enough effect; inconclusive = small, poorly fitted or top-dose-only effect, or another doubt; inactive = no such curve, though single readings can be large; an effect the other way counts as inactive or inconclusive.
SMILES,Shiga toxin inh,CHX counter,Sm TGR inh,LmPK inh,Giardia FBPA inh,TbPYK inhibitor
O=C(N/C(=C/c1cccc([N+](=O)[O-])c1)C(=O)N1CCOCC1)c1ccc(Br)cc1,-2,4,2%,-2%,11%,-1%
Cc1ccc(CSC2=Nc3ccccc3C3=NC(CC(=O)NCc4ccco4)C(=O)N23)cc1 (stereo unspecified),68*,38*,35µM*,3%,?,1%
N#Cc1ccc(CSc2nnc(Cc3cccs3)n2Cc2ccco2)cc1,21,-1,11µM*,-3%,-15%,?
CC(C)=C1C2CCC1C1C(=O)N(c3ccc4c(c3)OCO4)C(=O)C21 (stereo unspecified),-4,-5,-8%,-1%,-9%,-24%
O=S(=O)(Nc1ccc(N2CCCCC2)cc1)c1ccccc1F,36,16*,?,1%,-15%,-18%
COc1ccc(NC(=O)Nc2ccccc2C(N)=O)cc1,72,26*,19%,14µM*,0%,-29%
COc1ccc(NC(=O)CCCN2C(=O)C3CC=CCC3C2=O)cc1 (stereo unspecified),40*,24*,-20%,1%,4%,-4%
CC(C)c1ccc2nc(NC(=O)C3CC3)sc2c1,70*,52*,-8%,-3%,-7%,3%
O=C(CCN1C(=O)/C(=C\c2ccco2)SC1=S)Nc1ccc(C(=O)O)c(O)c1,-2,2,18µM*,3%,?,-15%
CC1=C(C)/C(=N\OS(=O)(=O)c2ccc(C)cc2)C=CC1=O,-6,-9,7.9µM*,1%,4µM*,-10%
Cc1ccc2c(=O)c(C(=O)c3ccccc3)cn(CC(=O)Nc3ccc4c(c3)OCCO4)c2n1,.,.,0%,.,.,1%
COCCNC(=O)c1ccccc1-c1nc(-c2ccccc2OC)no1,35,15*,-30%,1%,-6%,-1%
Cc1noc(C)c1C(=O)Nc1nc(-c2ccccc2Cl)cs1,66*,36*,-6%,0%,1%,2%
O=S(=O)(Nc1ccncc1)c1cc(Cl)ccc1Cl,5,-2,5%,-1%,0%,-1%
CN1CCN(C(c2ccc(C(F)(F)F)cc2)c2ccc3cccnc3c2O)CC1 (stereo unspecified),-15,-3,0.32µM*,0%,-26%,38%
Cc1cccc(N2CCN(C(=O)Cn3cnc4sc(C)c(S(=O)(=O)N5CCN(c6ncccn6)CC5)c4c3=O)CC2C)c1 (stereo unspecified),.,.,-4%,.,.,6%
COc1cccc2cc(C(=O)Nc3ccccc3C)/c(=N/NS(=O)(=O)c3ccccc3)oc12,-6,11,-5%,-2%,-10%,-6%
CCOC(=O)c1cnn(-c2ccccc2)c1N,34,31*,1%,-5%,5%,2%
Cc1[nH]c2ccccc2c1NC(=O)CN1CCN(C(=O)c2ccco2)CC1,-2,-2,32µM*,-2%,-27%,-1%
Cc1c(C(=O)N/N=C/c2ccoc2)cccc1[N+](=O)[O-],19,21,6%,0%,6%,6%
O=C(Nc1cccc(-c2cnc3ccccc3n2)c1)c1ccccc1,47,31,1%,12%,5%,-5%
COC(=O)c1cccc(C(=O)Nc2cnc3ccccc3c2)n1,39,18,6%,2%,-9%,2%
COC(=O)[C@@H]1C[C@@]2(O)[C@@H](O)[C@@H](O)[C@@H](O)C[C@H]2N1Cc1cccnc1,.,.,.,.,-7%,.
Cc1cc(C)nc(SCC(=O)N/N=C/c2ccc3c(c2)OCO3)n1,60*,39*,-3%,-2%,.,-7%
O=C(O[C@@H]1Cc2c(O)cc(O)cc2O[C@@H]1c1cc(O)c(O)c(O)c1)c1cc(O)c(O)c(O)c1,15,-1,11µM*,7%,?,.
SMILES,Shiga toxin inh,CHX counter,Sm TGR inh,LmPK inh,Giardia FBPA inh,TbPYK inhibitor
Cc1ccc(-n2ncc3c(NNC(=O)c4ccccc4C)ncnc32)cc1,.,.,-5%,.,.,-2%
CCC(C)NCC(=O)Nc1ccc(-c2nc3cc(NC(=O)CNC(C)CC)ccc3o2)cc1 (stereo unspecified),19,-4,2%,-5%,7%,-8%
CCCCN(C)C(=O)c1sc(=O)n(CC(=O)c2ccccc2OC)c1C,.,.,.,.,.,-1%
CC(C)c1c(C(=O)N/N=C/c2ccc3c(c2)OCO3)nnn1-c1nonc1N,-4,8,0%,0%,-3%,-3%
CCCCOc1ccc(CNC(=O)c2ccc(NC(=O)N3CCSc4ncccc43)cc2)cc1,.,.,2%,.,.,-14%[15.4 µM]
CCCCCn1nc(C(=O)N(CC)c2c(N)n(CCCC)c(=O)[nH]c2=O)c2ccccc2c1=O,.,.,.,.,.,1%
Nc1nc2c(ncn2[C@@H]2O[C@H](CNCc3ccc4ncccc4c3)[C@@H](O)[C@H]2O)c(=O)[nH]1,.,.,.,.,.,-1%
c1ccc(-c2csc(Nc3cccnc3)n2)nc1,44*,35*,-2%,0%,4%,-1%
CCC(C)(C)C1CCC(=NNc2nc3ccccc3[nH]2)CC1 (stereo unspecified),81*,36*,-14%,-2%,1%,-3%
O=C(CNC(=O)c1ccco1)OCc1c(F)cccc1Cl,8,20*,5%,-7%,-2%,-1%
FC(F)(F)c1ccccc1Cc1c(-c2cccc(Br)c2)nc2ccc(Br)cn12,.,.,.,.,.,3%
Brc1ccc(-c2ccc(/C=N/Nc3nc4ccccc4[nH]3)o2)cc1,78*,49*,-12%,-9%,18%,-5%
Oc1c(Br)cc(C=Nc2ccc3nc(-c4ccccc4)[nH]c3c2)c(O)c1Br,75*,52*,18µM*,5%,?,-9%
O=c1oc(Nc2ccccc2F)nc2ccccc12,53*,34*,0%,-11%,-6%,4%
CC1CCCC(CC(N)=O)CC1 (stereo unspecified),.,.,.,.,.,0%
O=C(OCc1cn([C@H]2CN(C(=O)c3cccs3)[C@@H](c3ccccc3)C[C@@H]2O)nn1)c1ccccc1,.,.,.,.,.,0%
Cc1ccc(NCc2ccccc2O)cc1,72*,30*,18%,-4%,-6%,3%
Cc1ccc2nc(N3CCC(C(=O)N4CCN(c5cccc(Cl)c5)CC4)CC3)[nH]c2c1,.,.,5%,.,.,-1%[15.4 µM]
O=C(NCc1csc(-c2ccccc2)n1)c1ccco1,60*,27*,4%[11.4 µM],10%,3%,3%
CCOC(=O)N1CCN(CC(O)COc2ccccc2C(C)C)CC1 (stereo unspecified),-8,-9,1%,-1%,-4%,-2%
CC1(C)CC(=O)C(CS(=O)(=O)c2ccccc2)=C(Cl)C1,-4,-2,7.1µM*,-3%,.,-16%
O=C(COC(=O)c1ccc(Cl)nc1)Nc1ccc(Cl)cc1,.,.,4%,.,.,5%
CC[C@H](C)[C@H](NC(=O)[C@H](Cc1ccc(O)cc1)NC(=O)[C@@H]1CCCN1C(=O)[C@@H](N)CCCN=C(N)N)C(=O)N[C@@H](CC(C)C)C(=O)O,-2,-5,.,.,4%,.
COC(=O)c1c(C)[nH]c(O)c1C=Nc1ccc(Oc2ccccc2)cc1,40,13,-3%,-3%,-26%,0%
